ELG1 DNA repair: qHTS screen for small molecules that inhibit ELG1-dependent DNA repair in human embryonic kidney (HEK293T) cells expressing luciferase-tagged ELG1 | HEK293T ELG1-luciferase reporter, luminescence, 16 h; DNA damage induced by 5-fluorouridine | AID 504467, 2011 | hit rate 2.3% among 330,000 | Potency, µM (top dose mostly 46.1 µM), most hits filed as inhibitors; also: nearly all actives have a fitted effect of over 55% in size
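HEK293T cells expressing luciferase-tagged ELG1 (2,000/well) received 5-Fluorouridine plus compound or DMSO for 16 hr at 37 °C. Luciferase was read by ONE-Glo luminescence after 30 min at room temperature.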
PKM2 act: qHTS Assay for Activators of Human Muscle isoform 2 Pyruvate Kinase. Pyruvate kinase PKM (Homo sapiens), P14618. purified PKM2, Kinase-Glo ATP luminescence, activation; response scale: 0% is enzyme alone, no compound. hit rate 0.34% among 260,000. Potency, µM (titrated, usually from 57.5 µM), actives largely listed as activators; also: nearly all actives have a fitted effect of over 55% in size
Target sequence (P14618 whole entry, looked up, canonical isoform): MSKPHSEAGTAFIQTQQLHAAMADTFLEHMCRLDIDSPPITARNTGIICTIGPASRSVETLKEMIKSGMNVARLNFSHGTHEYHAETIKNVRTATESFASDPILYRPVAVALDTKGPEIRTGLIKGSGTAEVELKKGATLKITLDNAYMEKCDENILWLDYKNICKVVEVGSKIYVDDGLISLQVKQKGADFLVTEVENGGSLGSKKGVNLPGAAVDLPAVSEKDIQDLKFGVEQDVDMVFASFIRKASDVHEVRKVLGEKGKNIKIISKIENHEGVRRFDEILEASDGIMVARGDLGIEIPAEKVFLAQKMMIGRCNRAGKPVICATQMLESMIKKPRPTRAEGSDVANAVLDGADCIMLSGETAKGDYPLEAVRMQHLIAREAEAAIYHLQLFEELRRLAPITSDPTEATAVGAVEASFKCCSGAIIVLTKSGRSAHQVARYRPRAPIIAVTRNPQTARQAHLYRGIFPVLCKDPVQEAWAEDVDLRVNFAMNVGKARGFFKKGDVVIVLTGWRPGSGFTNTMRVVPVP
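hPK-M2, >95% pure; 0.1 mM ADP / 0.5 mM PEP final; imidazole pH7.2 buffer w/ 7 mM MgCl2, 50 mM KCl; 1 h RT; Kinase-Glo lum. Intermediate enzyme activity for dual inhibitor/activator qHTS.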
Tb PFK inh: qHTS Assay to Find Inhibitors of T. brucei phosphofructokinase; ATP-dependent 6-phosphofructokinase (Trypanosoma brucei brucei), O15648; T. brucei PFK, ADP-Glo luminescence; Potency, µM (highest dose often 57.5 µM), most hits filed as inhibitors; hit rate 0.17% among 330,000; also: nearly all actives have a fitted effect of over 60% in size
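In TEA buffer at pH 8.0 with 5 mM MgCl2, enzyme (1.25 nM) converted F6P (0.5 mM) and ATP (0.1 mM) for 45 min at room temperature. ADP product was read by luciferase luminescence.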
Rango-impB inh: qHTS Assay for Inhibitors of Rango (Ran-regulated importin-beta cargo) - Importin beta complex formation | Potency, µM (doses to about 92.2 µM) | hit rate 0.031% among 340,000 | Rango CFP/YFP FRET sensor + importin beta, 45 min | Importin subunit beta-1 (Homo sapiens), Q14974; calls by dose curve; also: nearly all actives have a fitted effect of over 15% in size
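FRET biosensor (snurportin 1 IBB flanked by EYFP and cerulean), 50 nM, with compound 5 min, then 0.125 microM importin beta in PBS, 1 mM DTT, 0.02% Tween-20, 0.1% BSA. CFP/YFP ratio read after 45 min at room temperature; pre-read flags interference.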
Rango release inh: qHTS Assay for Inhibitors of RanGTP induced Rango (Ran-regulated importin-beta cargo) - Importin beta complex dissociation | Snurportin-1 (Homo sapiens) + GTP-binding nuclear protein Ran (Homo sapiens) + Importin … | Biochemical FRET Rango-importin beta, RanGTP-induced dissociation | Potency, µM (series often up to 46.1 µM) | hit rate 0.071% among 340,000; calls by dose curve; also: nearly all actives have a fitted effect of over 45% in size
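Rango (0.1 uM)–importin beta (0.25 uM) complex; RanGTP-RCC1 trigger; 45 min RT; CFP/YFP FRET read.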
PGK inhibitor: qHTS Assay to Find Inhibitors of Phosphoglycerate Kinase | PGK/GAPDH coupled, Kinase-Glo luminescence, 60 min | Potency, µM (top dose mostly 57.5 µM), hits mostly inhibitors | Phosphoglycerate kinase, glycosomal (Trypanosoma brucei brucei), P07378 | hit rate 0.043% among 380,000 | AID 602233, 2012; also: nearly all actives have a fitted effect of over 60% in size
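Luminescent ATP detection (Kinase-Glo Plus) follows a 60-minute room-temperature incubation, with wells lacking PGK as controls. Buffer: 100 mM TEA (pH 7.6), 5 mM MgCl2, 0.01% Tween-20. Coupling enzyme GAPDH (100 nM final) supplies unstable 1,3-BPG in-well.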
Numbers stand for hits; – = inactive; ? = inconclusive; · = no result shown; [ ] = another dose, or the depositor's remark. An excerpt weighted towards active compounds, which were near 2.4% of everything screened. Unless noted, calls follow the shape of the dose curve; as a rule, active = well fitted curve in the direction sought with a large enough effect; inconclusive = small, poorly fitted or top-dose-only effect, or another doubt; inactive = no such curve, though single readings can be large; an effect the other way counts as inactive or inconclusive.

SMILES	ELG1 DNA repair	PKM2 act	Tb PFK inh	Rango-impB inh	Rango release inh	PGK inhibitor
O=C(CSc1nc2ccccc2s1)NC(=O)NCc1ccco1	–	–	?	–	–	–
COc1ccc(CNC(=O)Nc2cccs2)cc1OC	–	18µM	–	?	?	–
Cc1ccccc1NS(=O)(=O)c1ccc2c3c(cccc13)C(=O)N2C	?	–	–	?	?	–
Fc1ccc(-c2cn(-c3ccccc3)c3[n+]2CCS3)cc1	21µM	–	–	–	–	–
Cc1ccc(CNC(=O)COCc2cc(-c3ccc4c(c3)OCO4)on2)cc1	·	·	·	·	·	–
NC(=O)c1c(NC(=O)Cn2cc([N+](=O)[O-])cn2)sc2c1CCCC2	–	–	–	–	–	–
Cc1cccc(C)c1OCC(=O)N(Cc1ccc(N(C)C)cc1)C1CCS(=O)(=O)C1 (stereo not given)	–	–	–	–	–	–
CC(C(=O)O)N1C(=O)/C(=C/C=C/c2ccco2)SC1=S (stereo not given)	–	–	3µM	?	–	7.9µM
Cc1cccc(-c2nc3c(c(SCC(=O)N4CCOCC4)n2)COC(C)(C)C3)c1	–	·	–	–	–	–
Cc1cnc(C(=O)OCC(=O)c2ccc(Br)s2)cn1	–	·	–	–	–	–
CC1Cc2ccccc2N1c1ncnc2nc[nH]c12 (stereo not given)	–	?	–	–	–	–
COc1ccc(C2=CC(=O)C=CC2=O)cc1	–	–	6.75µM	·	·	·
COc1ccc(Nc2nc(Nc3ccc(OC)cc3)nc(-n3[nH]c(=O)c(C)c3C)n2)cc1	2.3µM	–	–	–	–	–
CCOc1cc(/C=N/NC(=O)CN(CCc2ccccc2)S(=O)(=O)c2ccc(NC(C)=O)cc2)ccc1O	25.9µM	–	–	–	–	–
COc1ccc(CCn2c(=N)c(C(=O)NCc3ccco3)cc3c(=O)n4ccccc4nc32)cc1	16µM	–	–	–	?	–
COc1ccccc1Nc1nc(N)nc(CN2CCN(c3ccccc3F)CC2)n1	–	–	?	–	–	–
Cc1cc(C)c2oc(C(=O)Nc3sc4c(c3C(=O)NCc3ccco3)CCCC4)cc(=O)c2c1	·	·	·	·	·	–
CCOC(=O)c1cc(-c2ccccc2)sc1NC(=O)C(C)Sc1nnc(N)s1 (stereo not given)	23.1µM	–	–	–	–	–
CC(=O)c1ccc(N2CCN(C(=O)CCCn3c(=S)[nH]c4cc5c(cc4c3=O)OCO5)CC2)cc1	18µM	–	–	–	–	–
NC(=O)c1nsc(C(=O)N(c2ccccc2F)C(C(=O)NCc2ccccc2)c2ccc(O)cc2)c1N (stereo not given)	6.51µM	–	–	–	–	–
Cc1ccc(CNC(=O)CN(C(=O)N2CCN(C)CC2)S(=O)(=O)c2ccc(C)cc2)cc1	–	·	–	–	–	–
Cc1cccc(Nc2nnc(SCc3cc(=O)n4cc(C)ccc4n3)s2)c1	?	–	–	–	–	–
CC(C)CCOc1ccc(C2(C)NC(=O)NC2=O)cc1 (stereo not given)	–	–	–	?	–	–
Cc1ccc(Oc2nc(CN3CCOCC3)nc3sc4c(c23)CCC(C)C4)cc1 (stereo not given)	26µM	–	–	–	–	–
Cc1cc(NC(=O)c2cnn3c(C(F)F)cc(-c4ccccc4)nc23)no1	8.2µM	–	–	–	–	–
SMILES	ELG1 DNA repair	PKM2 act	Tb PFK inh	Rango-impB inh	Rango release inh	PGK inhibitor
COc1cccc(NC(=O)c2sc3nc(C)c(C(=O)Nc4ccc(C)cc4C)c(-c4ccc(C)o4)c3c2N)c1	·	·	·	·	·	–
O=C(Cn1cc[n+](Cc2ccccc2)c1)c1ccc([N+](=O)[O-])cc1	15µM	–	–	–	–	–
O=C(Nc1cnn(Cc2ccc(F)cc2)c1)c1noc2c1CCCC2	0.41µM	–	–	–	–	–
COc1ccc(-c2cc(C(F)F)n3ncc(C(=O)N4CCSCC4)c3n2)cc1	16µM	–	–	–	–	–
CCOc1ccc(OCC(=O)Nc2nccs2)cc1	?	–	27µM	–	–	?
Cc1cc(SCC(=O)NC(=O)c2cccn2C)nc2ccccc12	–	–	–	–	–	–
CC(C)CC(COCc1cccc(Cl)c1)N1CCN(C(=O)c2cccc(C(F)(F)F)c2)CCC1=O (stereo not given)	–	–	–	–	–	–
COCCCNC(=O)COc1ccc(S(=O)(=O)Nc2ccccc2)cc1	–	14µM	–	–	–	–
CCc1nc2ccccc2n1Cc1cc(=O)n2cc(C)ccc2n1	–	16µM	–	–	–	–
O=C(c1ccco1)N1N=C2CCCCCC2C1(O)C(F)(F)F (stereo not given)	0.326µM	–	–	–	–	–
CC1CCCCC1NC(=O)NC(=O)CCl (stereo not given)	20.6µM	–	–	–	–	–
O=C(NCc1ccco1)C(c1cccs1)N(C(=O)C1COc2ccccc2O1)c1cccc(O)c1 (stereo not given)	13µM	–	–	–	–	–
Cc1cc(Cl)c(S(=O)(=O)N2CCN(c3ccccn3)CC2)cc1OCC(=O)NC1CCCCC1	21µM	–	–	–	–	–
COc1cc(/C=N/N(c2ccccc2)c2ccccc2)ccc1O	–	–	–	–	–	–
O=C(CSc1nc2c(oc3ccccc32)c(=O)n1CC1CCCO1)NCc1ccccc1 (stereo not given)	–	·	–	–	–	–
CSCCC(NC(=O)c1cccc(S(=O)(=O)N2CCOCC2)c1)c1nc2ccccc2[nH]1 (stereo not given)	–	·	–	–	–	–
O=C(NC1CCCc2c1cnn2-c1cc(F)cc(F)c1)c1ccccn1 (stereo not given)	·	·	·	–	–	–
O=C(CCS(=O)(=O)c1nc(-c2cccs2)cc(C(F)(F)F)n1)Nc1cc(Br)ccc1O	·	·	·	·	·	–
COc1cc2nc(CN3CCN(S(=O)(=O)c4ccccc4C(F)(F)F)CC3)[nH]c(=O)c2cc1OC	?	·	–	–	–	–
CCN(CC)S(=O)(=O)c1ccc(N2CCN(S(=O)(=O)c3ccc4c(c3)OCCO4)CC2)nc1	9.2µM	–	–	–	–	–
CNC(=O)/C(C#N)=C/c1c(N(Cc2ccccc2)Cc2ccccc2)nc2c(C)cccn2c1=O	23.1µM	–	–	?	?	–
Cc1ccc(Sc2ccc(N3CCCC(C(=O)Nc4ccc(F)c(Cl)c4)C3)nn2)cc1 (stereo not given)	·	·	·	·	·	–
COc1ccc2c3c(ccc2c1)C(=O)/C(=C/O)CC3	·	·	·	?	?	–
COCCCNC(=O)c1ccc(-c2nc(CS(=O)(=O)c3ccc(C)cc3)c(C)o2)cc1	·	·	·	·	·	–
